# RAM inhibit: inhibitors of the yeast RAM network, primary screen, dse1pr::URA3 reporter, 5-FOA selection | S. cerevisiae dse1pr::URA3 reporter, 5-FOA growth OD615, 2 d; analog-sensitive cbk1-as2 kinase mutant strain | inhibition, % at 50 µM | 190,000 compounds, 1.8% hits | AID 868, 2007;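 active means inhibition above a set limit, 3 SD over mean compound inhibition, cut at about 8.4% in these data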;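 further: 0% = DMSO-only wells with no growth and 100% = 10 µM 1-NA-PP1 full growth; inhibition rescues growth on 5-FOA so higher OD means more RAM inhibition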
# CHOP inh: inhibitors of CHOP promoter induction, primary screen, cell-based, unfolded protein response, luciferase reporter | CHO-K1 CHOP-promoter luciferase, tunicamycin-induced, 15-18 h | 220,000 compounds, 3.8% hits | AID 2732, 2010 | inhibition, % at 10 µM;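 active means compounds that reduced the stress-induced luciferase reporter signal by more than about 70% of percent inhibition, limit read from the data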;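 further: 0% = tunicamycin plus vehicle and 100% = wells without tunicamycin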
# L major viab: Leishmania major promastigote growth inhibition, primary screen; Leishmania major promastigotes, resazurin fluorescence viability; inhibition, % at 10 µM; 200,000 compounds, 9% hits; in the data active means inhibition above about 50%;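 further: promastigotes grown with compound for 44 hours at 28 °C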
# WT yeast gro inh: growth inhibition of WT strain, primary screen, mitochondrial fusion inhibitor project, WT and mutant strains, chemical genetic; mitochondrial fusion phenotypic screen; inhibition, % at 10 µM; 190,000 compounds, 2.1% hits; in the data active means inhibition above about 58%; tested in S. cerevisiae
# Numbers without * were called inactive; / = not tested or not shown. In the library only some 13% were active in any assay of this set; here they are far more common.
SMILES,RAM inhibit,CHOP inh,L major viab,WT yeast gro inh
CN(C)S(=O)(=O)c1ccc(Cl)c(C(=O)Nc2nc3ccccc3[nH]2)c1,1,-13,-2,-4
CC1=NN(C(=O)CSCc2ccccc2)C(O)(c2ccc(F)cc2)C1 (stereo unspecified),2,10,99*,-4
CCC(=O)NC1(Cc2ccc(O)cc2)CCCCC1,-1,9,-2,1
COc1ccc(-c2cc(C(F)(F)F)n3ncc(C(=O)Nc4c(C)n(C)n(-c5ccccc5)c4=O)c3n2)cc1,2,-8,-2,-12
CC(=O)OCC12COC3c4ccccc4OC(C)(CC1C)C3C2C (stereo unspecified),0,7,22,-11
O=[N+]([O-])c1ccc(-n2nnnc2-c2ccccc2)c([N+](=O)[O-])c1,1,-66,100*,30
COc1ccccc1CN(Cc1ccco1)S(=O)(=O)c1ccc(-n2cnnn2)c(OC)c1,1,55,73*,26
CCCNCC1C(Oc2ccc(Cl)cc2Cl)C(=O)N1c1cccc(C)c1C (stereo unspecified),-1,-2,72*,66
O=C(CSc1nnc(CCc2ccccc2)n1-c1ccc(Cl)cc1)NCc1ccccc1,1,52,100*,21
Cn1c(N)c(C(=O)c2ccc(F)cc2F)c(=O)n(C)c1=O,0,8,-4,-10
N#C/C(=C\c1cccc2ccccc12)c1nn(-c2ccccc2)c(N)c1C#N,/,/,32,/
Cc1cccc(C(=O)N(c2ccccn2)C(C)c2ccco2)c1 (stereo unspecified),3,-4,56*,2
O=C(CCC1N=C2c3ccccc3N=C(SCc3cccc(Cl)c3)N2C1=O)NCc1ccco1 (stereo unspecified),7,29,29,59*
Clc1ccc(OCCCN2CCCC2)cc1Cl,1,-8,91*,4
Cc1ccc(C)c(NC(=O)c2ccccc2Sc2ccc([N+](=O)[O-])cc2Cl)c1,2,65,96*,57
CC1(O)N(CCC(=O)Nc2cccc(F)c2)C(=O)OC12CCCCC2 (stereo unspecified),3,-2,-1,5
Cc1ccc(C)c(N(C(=O)Cc2cccs2)C(C(=O)NC2CCCC2)c2ccc(C)o2)c1 (stereo unspecified),3,29,-2,5
O=C(c1ccco1)N1CCN(C(c2cccs2)c2nnnn2C2CCCCC2)CC1 (stereo unspecified),1,6,60*,23
Cc1cc(=O)oc2cc(Oc3ccc(C(N)=O)cc3[N+](=O)[O-])ccc12,/,14,/,/
CN(C)c1ccc(-c2noc(C3CCN(S(=O)(=O)c4ccc(C(=O)O)cc4)CC3)n2)cc1,/,/,0,/
CCOC(=O)N1CCN(c2cc3[nH]c(=S)[nH]c3cc2F)CC1,1,16,-5,3
CCOC(=O)/C(=C\c1ccccc1)C(=O)c1cc(C(C)=O)c(Nc2ccccc2)s1,3,/,100*,30
Cc1cc(-c2nnc(CCC(=O)N(C)Cc3cccc4ccccc34)o2)no1,-1,-6,-6,17
COc1ccc(/C=[N+](\[O-])C2N(c3ccccc3)C(=S)SC2(C)C)cc1OC (stereo unspecified),/,8,/,/
CCn1c(C)c(C)c2cc(C(=O)Nc3cccc(Cl)c3)ccc21,2,-54,62*,3
SMILES,RAM inhibit,CHOP inh,L major viab,WT yeast gro inh
Cc1nc2c(Br)c(C)nn2c2c1CCC2,2,7,-3,-1
COc1ccc(NC(=O)c2cc(-c3ccccc3)nc3c2c(C)nn3-c2ccccc2)c(OC)c1,4,31,84*,-24
C=C1CCN([C@H](C(=O)NCc2ccco2)C(C)C)S(=O)(=O)c2ccccc21,/,-5,/,/
COc1cccc(NC(=O)CN(C)C(C)C(=O)Nc2cc([N+](=O)[O-])ccc2Cl)c1 (stereo unspecified),0,19,32,1
CCCC[C@@H]1C[C@H]1[C@@H](NC(=O)c1cccs1)c1ccc(Cl)cc1,9.8*,40,41,70*
Cc1cc(C)n2c(SCC(=O)N(CC(C)C)c3c(N)n(CC(C)C)c(=O)[nH]c3=O)nnc2n1,2,25,-6,-10
O=C(O)CCC(=O)NCc1cn(-c2ccccc2)nc1-c1cccc(Br)c1,4,-4,59*,1
O=C(COC(=O)c1ccc(S(=O)(=O)N2CCOCC2)cc1)NCc1cccs1,2,2,-4,-2
COC(C[C@@H](O)C[C@H](O)[C@@H](C)OCc1ccccc1)OC,/,-9,/,/
CCc1ccc(CNC(=O)c2cc3c(C)nc4ccccc4c3o2)cc1,1,80*,-4,35
C/C(CC(=O)Nc1ccc(Cl)c(Cl)c1)=N\NC(=O)C(=O)N1CCCCC1,1,8,-5,-22
CCOC(=O)Nc1ccc2c(CN3CCN(S(=O)(=O)c4ccccc4)CC3)cc(=O)oc2c1,2,30,100*,-1
O=C1C2C(c3ccccc3)=NN(c3ccccc3)C2C(=O)N1c1ccccc1 (stereo unspecified),1,73*,59*,3
Brc1ccc(-c2cnco2)cc1,-1,1,0,-2
Cc1cccc(N(Cc2ccccc2)C(=O)CCl)c1,0,-98,81*,-27
O=C(O)CCC(=O)N1N=C(c2c(-c3ccccc3)c3cc(Cl)ccc3[nH]c2=O)CC1c1ccccc1 (stereo unspecified),7,7,0,-10
COc1ccc(NC(=O)N(CCN2CCCC2)Cc2cc3cc(OC)c(OC)cc3[nH]c2=O)cc1,0,78*,2,-12
CN1CCN(c2ccc(C(=O)c3cn(-c4ccc(F)c(Cl)c4)nn3)cc2)CC1,0,-50,50*,24
Cc1ccc2c(c1C)NC(=O)C21N2CCCC2C(C(=O)c2ccc3ccccc3c2)C12C(=O)Nc1ccccc12 (stereo unspecified),/,-42,/,/
Cc1nn(-c2ccccn2)c2nc(-c3cccs3)cc(C(=O)NCc3ccco3)c12,4,-30,53*,8
CC(C)(C)NC(=O)C(c1ccncc1)N(Cc1cccs1)C(=O)Cn1nnc(-c2ccc(F)cc2)n1 (stereo unspecified),1,40,15,-1
Cc1cc(C)c2nc(NNC(=O)c3cc(-c4cccs4)nc4ccccc34)sc2c1,3,69,-2,64*
O=C(NCC(c1ccc(F)cc1)N1CCOCC1)c1ccc(Br)o1 (stereo unspecified),1,7,13,1
O=C(NCCOc1ccc(F)cc1)c1ccccc1SCc1ccccc1,9.5*,31,-3,43
Cc1cc(NCCC(C)C)n2nc(C)c(-c3ccccc3)c2n1,2,23,8,72*
C=CC[n+]1c(-c2ccccc2)csc1NC(C)(C)C,2,19,3,0
O=C(CCNC(=O)Cn1ccc2ccccc2c1=O)NCc1ccc(F)cc1Cl,4,29,15,-19
CCONC(=O)Nc1ccccc1,-3,-13,-8,9
CC(Oc1ccccc1)C(=O)N1CCN=C1SCc1ccccc1 (stereo unspecified),3,-3,-2,5
Cc1cc(OCCN2CCCCCC2)ccc1[N+](=O)[O-],-1,-8,92*,9

# Screening results: PubChem, several laboratories
